In PubChem BioAssay (EPA / NIEHS):
Some structures have more than one record in an assay (separate samples or runs), and their calls can disagree. The source made the active and inactive calls. How the source made its calls: active means hit-call score of the fitted dose curve at least 0.9, where 1 is the maximum; inactive means score below 0.9.

read-out: Matrix Metallopeptidase 1 (MMP1), MMP1 (gene 4312); assay: BSK_BE3C_MMP1: BioMAP Diversity Plus: BE3C Assay for Matrix Metallopeptidase 1 (MMP1) Biomarker Activity (AID 2283024); details: primary human bronchial epithelial cells; actives raise or lower the signal
Method: BSK_BE3C is a cell-based, multiplexed-readout assay that uses bronchial epithelial cell, a human lung primary cell, with measurements taken at 24 hours after chemical dosing in a 96-well plate.BSK_BE3C_MMP1 is an assay component measured in the BSK_BE3C assay. It measures MMP-1 antibody related to regulation of gene expression using ELISA technology.Data from the assay component BSK_BE3C_MMP1 was analyzed into 1 assay endpoint. This assay endpoint, BSK_BE3C_MMP1, was analyzed with bidirectional fitting relative to DMSO as the negative control and baseline of activity. Using a type of binding reporter, gain or loss-of-signal activity can be used to understand changes in the signaling as they relate to the gene MMP1. Furthermore, this assay endpoint can be referred to as a primary readout, because this assay has produced multiple assay endpoints where this one serves a signaling function. To generalize the intended target to other relatable targets, this assay endpoint is annotated to the protease intended target family, where the subfamily is matrix metalloproteinase.
The levels of cell surface (or secreted, indicated by the prefix "s") biomarker endpoints were measured by ELISA. Overt cytotoxicity to cells in confluent adherent cultures (all systems other than the BT system) was assessed by measuring total protein levels using sulforhodamine B (SRB) staining in parallel cultures at the time of biomarker measurements, indicated as SRB endpoints. For proliferation assays for adherent cell types, individual cell types are cultured at sub-confluence and relative cell numbers quantified by SRB staining at time points optimized for each system (48 h: 3C and CASM3C systems; 72 h: BT and HDF3CGF systems; 96 h: SAg system). SRB was performed by staining cells with 0.1% SRB after fixation with 10% TCA and reading wells at 560 nm.Viability and proliferation of PBMC (T cells) was quantified by Alamar Blue reduction for the SAg and BT systems. For PBMC viability (referred to as PBMC Cytotoxicity within the assay endpoint names), cells were plated (75,000/well in a 96-well plate) and then chemical samples added for 1 h before addition of activators, SEB and TSST-1 (20 ng/mL final concentration each). Cells were incubated for 90 h. Then, Alamar Blue (20 uL/well) (Invitrogen, Cat DAL1100) was added for 6 h, and the plates were read with a fluorescence microplate reader at 546/580 nm (excitation/emission). For PBMC proliferation, cells were plated and activated as above but incubated for only 16 h prior to addition of Alamar Blue. Plates were read after 6 h.

Compound	AC50	outcome
O=S(=O)(O)CCC(F)(F)C(F)(F)C(F)(F)C(F)(F)C(F)(F)C(F)(F)F	45.5 µM (active)	inactive
Cc1ccc(S(=O)(=O)NC(=O)NN2CCCCCC2)cc1	–	inactive
OCC(CO)(CO)CO	–	inactive
OC(Cn1cncn1)(Cn1cncn1)c1ccc(F)cc1F	–	inactive
OCc1ccccc1	–	inactive
FC(F)(F)COC(OCC(F)(F)F)OCC(F)(F)F	–	inactive
CCCc1ccccc1	–	inactive
O=S(=O)(O)c1ccc(N=Nc2c(O)ccc3cc(S(=O)(=O)O)ccc23)cc1	–	inactive
C[C@]12C=CC(=O)C=C1CC[C@H]1[C@@H]3C[C@@H](O)[C@](O)(C(=O)CO)[C@@]3(C)C[C@H](O)[C@@]12F	–	inactive
C[Si](C)(C)C(F)(F)C(F)(F)C(F)(F)F	–	inactive
OC(CCl)CCl	–	inactive
OCCNCCO	–	inactive
O=C(O)c1cccc(C(=O)O)c1	–	inactive
CCCCCCCCCCCCCCO	–	inactive
CCCCCCCCCCCCCCCCOS(=O)(=O)O	–	inactive
CCn1nc(C)c2c1C(=O)NCC(c1ccc(O)cc1)=N2	–	inactive
CC[C@H](C)C(=O)O[C@H]1C[C@H](O)C=C2C=C[C@H](C)[C@H](CC[C@@H](O)C[C@@H](O)CC(=O)O)[C@H]21	–	inactive
CC1(C)C(=O)N(Cl)C(=O)N1Cl	–	inactive
CCc1cccc(CC)c1N	–	inactive
O=C(O)c1ccc2c(c1)nc(C(=O)NC1CCN(C3CC3)CC1)n2Cc1cc(-c2ccc(Cl)s2)on1	–	inactive

Compound	AC50	outcome
CCCCCCCC1CCC(=O)O1 (stereo not given)	–	inactive
OCc1c[nH]c2ccccc12	0.297 µM (active)	–
Cc1ncc([C@@H](CCCCCCc2ccc3c(n2)NCCC3)CC(=O)O)cn1	–	inactive
C=CCc1cc(S(=O)(=O)c2ccc(O)c(CC=C)c2)ccc1O	30.5 µM (active)	–
C[C@@H](Oc1ccc(CNC(=O)c2cccnc2Oc2ccc3c(c2)OCO3)c(F)c1)C(=O)O	–	inactive
CC(C)CCCCCCOC(=O)C1CCCCC1C(=O)OCCCCCCC(C)C (stereo not given)	–	inactive
CNC(C)=O	–	inactive
Cn1cc[nH]c1=S	–	inactive
Cc1cccc(O)c1C	–	inactive
CCCCCCOC(=O)CC(CC(=O)OCCCCCC)(OC(=O)CCC)C(=O)OCCCCCC	–	inactive
c1ccc2ncccc2c1	–	inactive
OCCOCCOCCO	–	inactive
CCOC(N)=O	–	inactive
C=CN1CCCC1=O	–	inactive
c1ccc(C(O[C@@H]2CCCN(CCc3ccc4c(c3)OCO4)C2)c2ccccc2)cc1	26.8 µM (active)	–
CCCCC(CC)C(=O)OCCOCCOCCOC(=O)C(CC)CCCC (stereo not given)	–	inactive
CC(C)C(=O)Nc1ccc([N+](=O)[O-])c(C(F)(F)F)c1	–	inactive
CCCCCCCC/C=C\CCCCCCCC(=O)OC[C@@H](O)[C@H]1OC[C@H](O)[C@H]1O	–	inactive
CCc1ccc(O)c(C(C)(C)C)c1	–	inactive
